Settings in all cases: concentration: 10 µM; 24 h
In test [1] the test system is HCC1569. Put plainly: cell number relative to DMSO (% of DMSO); higher = more cells (less growth inhibition / toxicity). Summed up: (§1)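 Treatment: HCC1569 and TDF cells, 800 per well in 384-well plates with RPMI and 10% FBS, were given compounds at 10 µM for 24 h at 37 °C, in triplicate. Readout: after 3.7% formaldehyde fixation, cells were stained with a rabbit anti-H1.0 antibody, an AlexaFluor 647 secondary and DAPI. Reported values are H1.0 nuclear intensity or cell number as percent of the plate control, taken as the median of replicates, with positional smoothing for HCC1569.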

In test [2] the test system is TDF. The test is described as above. In short, it runs like this:
as §1

Test [3] has as its system TDF. Put plainly: H1.0 immunofluorescence intensity relative to DMSO (% of DMSO); higher = stronger H1.0 induction, active = 120 or more. Summed up: as §1
Test [4] has as its system HCC1569. Kind of test: H1.0 immunofluorescence intensity relative to DMSO (% of DMSO); higher = stronger H1.0 induction, active = 140 or more. In short, it runs like this: as §1

± gives the standard deviation of the averaged measurements.
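For H1.0 immunofluorescence intensity relative to DMSO in this document: TDF is a line of transformed human dermal fibroblasts of mesenchymal origin.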
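For cell number relative to DMSO in this document: TDF denotes transformed human dermal fibroblasts of mesenchymal origin.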

As for `O=C1OC(CN2CCOCC2)CN1/N=C/c1ccc([N+](=O)[O-])o1` (stereo unspecified), the cell number is 102 in test [1] and 96.5 in test [2]. Further, the figures for the H1.0 immunofluorescence intensity in test [3] and in test [4] were 96.7 (inactive) and 104 (inactive), respectively.
As to `O=C1C(SCCO)=C(SCCO)C(=O)c2ccccc21` [2,3-bis[(2-hydroxyethyl)sulfanyl]naphthoquinone], the cell number came out at 36.5 in test [1] and 84.6 in test [2]. In addition, the H1.0 immunofluorescence intensity was 103 (inactive) in test [3] and 446 (active) in test [4].
Regarding `CCCCNc1c(C(=O)OCC)c(C)nc2c1cnn2CC` [Tracazolate], the cell number in test [1] was found to be 105; in test [2] it was 108. Moreover, the H1.0 immunofluorescence intensity was 92.8 (inactive) in test [3] and 107 (inactive) in test [4].
The corresponding values for `CCCCCC(O)C=CC1=C(CC=CCCCC(=O)O)C(=O)CC1` (stereo unspecified) [Prostaglandin B2] are 109, 109, 92 (inactive) and 97.4 (inactive).
The corresponding values for `CCN(CCO)CCCC(C)Nc1ccnc2cc(Cl)ccc12.O=S(=O)(O)O` (stereo unspecified) are 99, 91.2, 102 (inactive) and 95.7 (inactive).
`CCOC(=O)CNC(=O)[C@@H]1CCCN1C(=O)Cc1ccccc1`: the cell number in test [1] is 102; in test [2], 109. Also, the figures for the H1.0 immunofluorescence intensity in test [3] and in test [4] were 97.4 (inactive) and 87.1 (inactive), respectively.
For the compound `N#CC(=C(N)Sc1ccc(N)cc1)c1ccccc1C(F)(F)F` [MEK1/2 Inhibitor], the values for the cell number in test [1] and in test [2] were 100 and 111, respectively. Besides, the H1.0 immunofluorescence intensity is 86 (inactive) in test [3] and 110 (inactive) in test [4].
Regarding `Nc1c(Br)cc(Br)cc1CNC1CCC(O)CC1` (stereo unspecified) [Ambroxol], the cell number in test [1] came out at 104 ± 5.2; in test [2], 109 ± 5.6. Besides, the H1.0 immunofluorescence intensity is 100 (inactive) in test [3] and 103 (inactive) in test [4].
In the case of `CCOC(=O)C1=CC2(CC)CCCN3CCc4c(n1c1ccccc41)C32` (stereo unspecified) [Vinpocetine], the cell number in test [1] was 101 ± 3; in test [2] it was 106 ± 5.3. Besides, the results for the H1.0 immunofluorescence intensity in test [3] and in test [4] were 93.2 (inactive) and 98.8 (inactive), respectively.
With `COC(=O)C1C2CC3c4[nH]c5cc(OC)ccc5c4CCN3CC2CC(OC(=O)c2cc(OC)c(OC)c(OC)c2)C1OC` (stereo unspecified) [Reserpine], the cell number in test [1] came to 99.2; in test [2], 86.3. Also, the H1.0 immunofluorescence intensity in test [3] and in test [4] was 101 (inactive) in each case.
For the compound `CC#CC(=O)Nc1cc2c(Nc3ccc(F)c(Cl)c3)ncnc2cn1` [EGFR/ErbB-2/ErbB-4 Inhibitor], the cell number in test [1] came out at 87.1; in test [2], 78.2. Besides, the results for the H1.0 immunofluorescence intensity in test [3] and in test [4] were 104 (inactive) and 113 (inactive), respectively.
Turning to `S=C([S-])OC1CC2CC1C1CCCC21.[K+]` (stereo unspecified), the cell number in test [1] came out at 102; in test [2], 97.1. The H1.0 immunofluorescence intensity in test [3] is 90.2 (inactive); in test [4], 98.2 (inactive).
Take `CCCCCCC=CCCCCCCCC(=O)O` [9(E)-Hexadecenoic acid]: the cell number turned out to be 99.8 in test [1] and 97.4 in test [2]. The H1.0 immunofluorescence intensity in test [3] and in test [4] was 105 (inactive) in each case.
On to `COc1ccc(C2CC(=O)c3c(O)cc(OC4OC(COC5OC(C)C(O)C(O)C5O)C(O)C(O)C4O)cc3O2)cc1O` (stereo unspecified) [Hesperidine], for which the values for the cell number in test [1] and in test [2] were 107 and 102, respectively. The H1.0 immunofluorescence intensity in test [3] was 93.2 (inactive); in test [4], 84.8 (inactive).
The like results for `COc1cccc(-c2cn(-c3ccc(CCN4CCC(O)CC4)cc3)c3ncnc(N)c23)c1` were, in that order, 45.9, 53.9, 127 (active) and 177 (active).
Take `CC(C)COCC(CN(Cc1ccccc1)c1ccccc1)N1CCCC1.Cl` (stereo unspecified) [Bepridil hydrochloride]: the cell number in test [1] came out at 99.7; in test [2], 103. The H1.0 immunofluorescence intensity in test [3] was 92.8 (inactive); in test [4], 88.7 (inactive).
`O=C(CCCN1CCC(O)(c2ccc(Cl)cc2)CC1)c1ccc(F)cc1` [Haloperidol]: the results for the cell number in test [1] and in test [2] were 91 ± 7.7 and 92.6 ± 3.7, respectively. Further, the H1.0 immunofluorescence intensity in test [3] is 101 (inactive); in test [4] it was 117 (inactive).
Turning to `CC(C)n1cnc2c(NCc3ccccc3)nc(NCCO)nc21` [N9-Isopropylolomoucine], the cell number in test [1] was found to be 46; in test [2] it was 105. For the same compound, the figures for the H1.0 immunofluorescence intensity in test [3] and in test [4] were 95 (inactive) and 314 (active), respectively.
Take `CC1OC(n2cc(F)c(=O)[nH]c2=O)C(O)C1O` (stereo unspecified) [Doxifluridine]: the results for the cell number in test [1] and in test [2] were 88.3 and 107, respectively. Moreover, the values for the H1.0 immunofluorescence intensity in test [3] and in test [4] were 98.3 (inactive) and 101 (inactive), respectively.
`CC1CC=CC=CC=CC=CC(OC2OC(C)C(O)C(N)C2O)CC2OC(O)(CC(O)CC3OC3C=CC(=O)O1)CC(O)C2C(=O)O` (stereo unspecified) [Pimaricin]: the figures for the cell number in test [1] and in test [2] were 106 and 94, respectively. The H1.0 immunofluorescence intensity in test [3] is 94.9 (inactive); in test [4], 88.8 (inactive).
Regarding `CC(C)C(CO)Nc1nc(Nc2ccc(C(=O)O)c(Cl)c2)c2ncn(C(C)C)c2n1` (stereo unspecified), the cell number in test [1] was determined as 100; in test [2], 112. Moreover, the H1.0 immunofluorescence intensity in test [3] is 96.7 (inactive); in test [4] it was 115 (inactive).
The corresponding values for `CC(C)C(=O)c1c(C(C)C)nn2ccccc12` [Ibudilast] are 101 ± 4.1, 97.7 ± 1.3, 93.1 (inactive) and 94.5 (inactive).
With `COc1cccc(OC)c1OCCNCC1CSc2ccccc2O1.Cl` (stereo unspecified) [Benoxathian hydrochloride], the results for the cell number in test [1] and in test [2] were 91.4 and 108, respectively. Moreover, the H1.0 immunofluorescence intensity in test [3] was 91.8 (inactive); in test [4], 92 (inactive).
As for `CC(N)C1CCC(C(=O)Nc2ccncc2)CC1.Cl.Cl` (stereo unspecified), the cell number in test [1] stood at 110; in test [2], 106. In addition, the H1.0 immunofluorescence intensity is 87.3 (inactive) in test [3] and 90.1 (inactive) in test [4].

Source of the values: the supplement of paper PMC7156485.
